Our source for the binding signal values is publication PMC7862700, “An all-to-all approach to the identification of sequence-specific readers for epigenetic DNA modifications on cytosine”.

Holding throughout (assay): DAPPL (digital affinity profiling via proximity ligation, sequencing); 10 mM Tris-HCl pH 7.5, 50 mM NaCl, 1 mM DTT, 4% glycerol, room temperature, 30 min; GST-TFs on glutathione beads, 16-mer random dsDNA library, 0.1% formaldehyde crosslink after washing; high values mean tight binding
Common to all, as to settings: protein: recombinant; tags: N-terminal GST; dsDNA, one strand shown

One assay addresses T1, FLI1 (Homo sapiens, UniProt Q01543 1-452).
T1 sequence: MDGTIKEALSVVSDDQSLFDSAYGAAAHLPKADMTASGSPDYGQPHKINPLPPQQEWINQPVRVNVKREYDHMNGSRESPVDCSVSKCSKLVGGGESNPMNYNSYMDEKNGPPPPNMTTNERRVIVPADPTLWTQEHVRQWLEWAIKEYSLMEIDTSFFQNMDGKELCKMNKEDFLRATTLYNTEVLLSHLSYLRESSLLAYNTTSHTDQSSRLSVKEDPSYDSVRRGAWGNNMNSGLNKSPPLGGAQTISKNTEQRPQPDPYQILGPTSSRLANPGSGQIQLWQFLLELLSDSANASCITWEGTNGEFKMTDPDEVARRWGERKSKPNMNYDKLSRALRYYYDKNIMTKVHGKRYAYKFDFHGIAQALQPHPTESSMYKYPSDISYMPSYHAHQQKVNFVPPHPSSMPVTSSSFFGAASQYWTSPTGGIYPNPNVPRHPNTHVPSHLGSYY
A digest of the protocol: (§1)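 Yeast served to express human transcription factors as GST fusions, which were then captured on glutathione beads and labelled with DNA barcodes. Pooled with a tag-only sample, they were incubated with 200 nmole of a 16-mer random double-stranded DNA library for 30 min at room temperature in Tris/NaCl/DTT/glycerol buffer, washed, crosslinked with 0.1% formaldehyde, ligated by proximity, amplified by PCR and sequenced. Dividing each hexamer's read frequency for a factor by its frequency for the tag-only sample gives the binding signal.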

The target in the next assay is T2, ELK1 (Homo sapiens, UniProt P19419 1-428).
T2 sequence: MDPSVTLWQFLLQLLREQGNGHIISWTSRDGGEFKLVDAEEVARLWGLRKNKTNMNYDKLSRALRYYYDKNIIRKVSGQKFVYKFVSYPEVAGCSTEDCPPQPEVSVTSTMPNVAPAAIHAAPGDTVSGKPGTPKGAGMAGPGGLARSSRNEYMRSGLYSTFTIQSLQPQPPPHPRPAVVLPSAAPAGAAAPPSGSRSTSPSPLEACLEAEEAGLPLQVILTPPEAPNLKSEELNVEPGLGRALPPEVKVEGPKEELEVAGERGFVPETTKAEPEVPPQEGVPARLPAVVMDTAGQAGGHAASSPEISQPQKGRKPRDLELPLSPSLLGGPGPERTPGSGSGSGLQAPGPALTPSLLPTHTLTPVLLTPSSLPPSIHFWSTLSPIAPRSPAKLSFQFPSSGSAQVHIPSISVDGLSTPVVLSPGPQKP
A digest of the protocol:
as §1

Another assay deals with T3, GABPA (Homo sapiens, UniProt Q06546 1-454).
T3 sequence: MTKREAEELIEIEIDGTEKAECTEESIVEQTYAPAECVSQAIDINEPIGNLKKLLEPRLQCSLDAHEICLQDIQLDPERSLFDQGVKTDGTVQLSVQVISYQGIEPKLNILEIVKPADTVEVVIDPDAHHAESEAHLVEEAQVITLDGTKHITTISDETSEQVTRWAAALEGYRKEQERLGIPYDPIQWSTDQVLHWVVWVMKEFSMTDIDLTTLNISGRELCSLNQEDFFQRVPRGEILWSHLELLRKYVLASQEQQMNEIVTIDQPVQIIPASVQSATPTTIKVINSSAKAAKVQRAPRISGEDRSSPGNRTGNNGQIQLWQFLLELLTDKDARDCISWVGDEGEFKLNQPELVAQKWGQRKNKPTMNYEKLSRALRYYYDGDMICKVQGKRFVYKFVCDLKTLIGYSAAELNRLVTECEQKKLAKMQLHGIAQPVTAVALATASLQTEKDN
A digest of the protocol: as §1

The next assay deals with T4, ERG (Homo sapiens, UniProt P11308 1-479).
T4 sequence: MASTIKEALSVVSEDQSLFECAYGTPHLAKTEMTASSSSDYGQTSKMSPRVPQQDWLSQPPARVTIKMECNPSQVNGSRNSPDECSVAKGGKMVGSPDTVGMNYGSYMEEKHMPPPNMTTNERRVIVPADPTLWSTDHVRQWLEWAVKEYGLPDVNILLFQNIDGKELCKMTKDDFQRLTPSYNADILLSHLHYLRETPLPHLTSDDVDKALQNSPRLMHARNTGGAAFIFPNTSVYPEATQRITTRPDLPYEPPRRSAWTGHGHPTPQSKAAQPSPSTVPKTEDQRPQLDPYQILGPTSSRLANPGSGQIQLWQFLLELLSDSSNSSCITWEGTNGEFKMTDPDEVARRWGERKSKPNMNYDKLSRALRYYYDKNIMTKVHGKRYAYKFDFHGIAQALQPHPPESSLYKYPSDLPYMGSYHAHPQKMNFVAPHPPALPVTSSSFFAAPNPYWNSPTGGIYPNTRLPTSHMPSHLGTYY
A digest of the protocol:
as §1

In a further assay the target is ELF1 (Homo sapiens, UniProt P32519 1-619). A digest of the protocol: as §1
Sequence of ELF1 (P32519 whole entry): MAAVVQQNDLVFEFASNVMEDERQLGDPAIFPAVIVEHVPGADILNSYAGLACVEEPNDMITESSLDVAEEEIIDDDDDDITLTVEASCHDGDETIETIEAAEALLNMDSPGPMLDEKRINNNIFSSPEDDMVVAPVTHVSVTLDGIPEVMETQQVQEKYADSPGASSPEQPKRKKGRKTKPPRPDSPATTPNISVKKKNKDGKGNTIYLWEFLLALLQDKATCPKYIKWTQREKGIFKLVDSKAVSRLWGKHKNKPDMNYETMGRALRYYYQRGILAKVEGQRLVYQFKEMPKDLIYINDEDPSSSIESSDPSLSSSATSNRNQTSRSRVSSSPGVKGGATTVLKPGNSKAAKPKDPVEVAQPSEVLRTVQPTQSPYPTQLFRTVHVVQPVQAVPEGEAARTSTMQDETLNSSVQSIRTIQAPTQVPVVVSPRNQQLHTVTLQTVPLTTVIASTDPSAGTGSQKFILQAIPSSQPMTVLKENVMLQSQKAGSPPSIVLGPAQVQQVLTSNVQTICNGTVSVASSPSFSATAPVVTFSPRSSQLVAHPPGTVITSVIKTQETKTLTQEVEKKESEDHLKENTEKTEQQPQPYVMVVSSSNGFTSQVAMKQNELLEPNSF
In a further assay the target is T5, EHF (Homo sapiens, UniProt Q9NZC4 1-300).
T5 sequence: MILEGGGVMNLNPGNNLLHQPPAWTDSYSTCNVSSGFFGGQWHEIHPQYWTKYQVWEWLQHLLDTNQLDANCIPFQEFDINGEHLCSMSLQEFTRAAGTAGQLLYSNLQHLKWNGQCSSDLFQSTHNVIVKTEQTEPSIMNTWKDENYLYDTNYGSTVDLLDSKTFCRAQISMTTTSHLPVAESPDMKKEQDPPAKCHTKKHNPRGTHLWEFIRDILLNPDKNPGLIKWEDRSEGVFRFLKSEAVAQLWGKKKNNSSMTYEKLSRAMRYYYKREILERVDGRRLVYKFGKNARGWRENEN
The essentials: as §1

The target of the next assay is SPI1 (Homo sapiens, UniProt P17947 1-270). The essentials:
as §1

Another assay deals with SPIB (Homo sapiens, UniProt Q01892 1-262). The essentials:
as §1

The target in a further assay is T6, ELK3 (Homo sapiens, UniProt P41970 1-407).
T6 sequence: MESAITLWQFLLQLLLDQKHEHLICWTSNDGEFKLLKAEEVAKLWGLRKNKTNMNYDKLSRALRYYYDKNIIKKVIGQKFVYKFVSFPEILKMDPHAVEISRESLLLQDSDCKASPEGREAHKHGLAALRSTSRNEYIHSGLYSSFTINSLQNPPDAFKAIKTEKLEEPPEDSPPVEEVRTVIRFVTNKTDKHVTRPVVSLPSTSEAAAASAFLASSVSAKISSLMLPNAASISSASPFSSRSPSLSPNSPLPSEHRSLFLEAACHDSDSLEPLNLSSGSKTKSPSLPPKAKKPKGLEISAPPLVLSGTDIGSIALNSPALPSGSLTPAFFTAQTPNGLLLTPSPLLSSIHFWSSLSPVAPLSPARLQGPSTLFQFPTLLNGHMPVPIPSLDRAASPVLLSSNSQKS
A digest of the protocol:
as §1

Sequence of SPIB (Q01892 whole entry): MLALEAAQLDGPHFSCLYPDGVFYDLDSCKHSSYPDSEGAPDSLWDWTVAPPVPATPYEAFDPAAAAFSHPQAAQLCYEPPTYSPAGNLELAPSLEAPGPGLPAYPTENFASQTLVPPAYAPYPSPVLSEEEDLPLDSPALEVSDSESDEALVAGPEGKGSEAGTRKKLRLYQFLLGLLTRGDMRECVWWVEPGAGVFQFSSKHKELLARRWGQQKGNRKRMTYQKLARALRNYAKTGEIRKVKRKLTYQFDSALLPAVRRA

Consider GATCTT, for which the binding signal was 1.29 fold enrichment (6-mer frequency, TF over GST control) in the assay with FLI1; 1.33 fold enrichment (6-mer frequency, TF over GST control) in the assay with ELK1; 1.32 fold enrichment (6-mer frequency, TF over GST control) in the assay with GABPA; 1.35 fold enrichment (6-mer frequency, TF over GST control) with ERG; 1.23 fold enrichment (6-mer frequency, TF over GST control) with ELF1; 1.22 fold enrichment (6-mer frequency, TF over GST control) in the assay with EHF. Besides, the binding signal with SPI1 was 1.19 fold enrichment (6-mer frequency, TF over GST control); with SPIB it was 1.36 fold enrichment (6-mer frequency, TF over GST control); in the assay with ELK3, 1.29 fold enrichment (6-mer frequency, TF over GST control).
As for TCTATT, the binding signal in the assay with FLI1 is 1.33 fold enrichment (6-mer frequency, TF over GST control); with ELK1 it was 1.3 fold enrichment (6-mer frequency, TF over GST control); with GABPA, 1.18 fold enrichment (6-mer frequency, TF over GST control); in the assay with ERG, 1.25 fold enrichment (6-mer frequency, TF over GST control); in the assay with ELF1, 1.29 fold enrichment (6-mer frequency, TF over GST control); with EHF, 1.28 fold enrichment (6-mer frequency, TF over GST control). For the same sequence, the binding signal was 1.28 fold enrichment (6-mer frequency, TF over GST control) with SPI1; 1.28 fold enrichment (6-mer frequency, TF over GST control) in the assay with SPIB; 1.18 fold enrichment (6-mer frequency, TF over GST control) in the assay with ELK3.
Consider AAAATA, for which the binding signal is 1.17 fold enrichment (6-mer frequency, TF over GST control) with FLI1; 1.12 fold enrichment (6-mer frequency, TF over GST control) with ELK1; 1.18 fold enrichment (6-mer frequency, TF over GST control) in the assay with GABPA; 1.19 fold enrichment (6-mer frequency, TF over GST control) with ERG; 1.19 fold enrichment (6-mer frequency, TF over GST control) with ELF1; 1.13 fold enrichment (6-mer frequency, TF over GST control) with EHF. Further, the binding signal is 1.18 fold enrichment (6-mer frequency, TF over GST control) with SPI1; 1.23 fold enrichment (6-mer frequency, TF over GST control) with SPIB; 1.17 fold enrichment (6-mer frequency, TF over GST control) with ELK3.
On to ATAAAA, for which the binding signal is 1.09 fold enrichment (6-mer frequency, TF over GST control) in the assay with FLI1; 1.15 fold enrichment (6-mer frequency, TF over GST control) in the assay with ELK1; 1.1 fold enrichment (6-mer frequency, TF over GST control) with GABPA; 1.09 fold enrichment (6-mer frequency, TF over GST control) with ERG; 1.12 fold enrichment (6-mer frequency, TF over GST control) in the assay with ELF1; 1.1 fold enrichment (6-mer frequency, TF over GST control) in the assay with EHF. In addition, the binding signal with SPI1 was 1.17 fold enrichment (6-mer frequency, TF over GST control); with SPIB it was 1.21 fold enrichment (6-mer frequency, TF over GST control); with ELK3, 1.12 fold enrichment (6-mer frequency, TF over GST control).
As for ACTATA, the binding signal in the assay with FLI1 is 1.37 fold enrichment (6-mer frequency, TF over GST control); with ELK1 it was 1.28 fold enrichment (6-mer frequency, TF over GST control); in the assay with GABPA, 1.33 fold enrichment (6-mer frequency, TF over GST control); with ERG it was 1.31 fold enrichment (6-mer frequency, TF over GST control); with ELF1, 1.33 fold enrichment (6-mer frequency, TF over GST control); with EHF it was 1.29 fold enrichment (6-mer frequency, TF over GST control). In addition, the binding signal in the assay with SPI1 was 1.43 fold enrichment (6-mer frequency, TF over GST control); with SPIB, 1.28 fold enrichment (6-mer frequency, TF over GST control); with ELK3, 1.29 fold enrichment (6-mer frequency, TF over GST control).
Consider ATATAC, for which the binding signal in the assay with FLI1 is 1.13 fold enrichment (6-mer frequency, TF over GST control); in the assay with ELK1, 1.24 fold enrichment (6-mer frequency, TF over GST control); with GABPA, 1.2 fold enrichment (6-mer frequency, TF over GST control); with ERG it was 1.18 fold enrichment (6-mer frequency, TF over GST control); in the assay with ELF1 it was 1.14 fold enrichment (6-mer frequency, TF over GST control); in the assay with EHF, 1.22 fold enrichment (6-mer frequency, TF over GST control). Further, the binding signal is 1.19 fold enrichment (6-mer frequency, TF over GST control) with SPI1; 1.21 fold enrichment (6-mer frequency, TF over GST control) with SPIB; 1.27 fold enrichment (6-mer frequency, TF over GST control) with ELK3.
ACGTTC: the binding signal in the assay with FLI1 is 1.31 fold enrichment (6-mer frequency, TF over GST control); with ELK1, 1.45 fold enrichment (6-mer frequency, TF over GST control); with GABPA, 1.33 fold enrichment (6-mer frequency, TF over GST control); in the assay with ERG it was 1.39 fold enrichment (6-mer frequency, TF over GST control); with ELF1 it was 1.4 fold enrichment (6-mer frequency, TF over GST control); with EHF, 1.3 fold enrichment (6-mer frequency, TF over GST control). Besides, the binding signal with SPI1 is 1.29 fold enrichment (6-mer frequency, TF over GST control); in the assay with SPIB, 1.37 fold enrichment (6-mer frequency, TF over GST control); with ELK3 it was 1.38 fold enrichment (6-mer frequency, TF over GST control).
For the sequence GTATAT, the binding signal is 1.13 fold enrichment (6-mer frequency, TF over GST control) with FLI1; 1.22 fold enrichment (6-mer frequency, TF over GST control) in the assay with ELK1; 1.13 fold enrichment (6-mer frequency, TF over GST control) with GABPA; 1.09 fold enrichment (6-mer frequency, TF over GST control) with ERG; 1.17 fold enrichment (6-mer frequency, TF over GST control) with ELF1; 1.2 fold enrichment (6-mer frequency, TF over GST control) with EHF. Further, the binding signal with SPI1 was 1.13 fold enrichment (6-mer frequency, TF over GST control); with SPIB it was 1.23 fold enrichment (6-mer frequency, TF over GST control); with ELK3 it was 1.11 fold enrichment (6-mer frequency, TF over GST control).
